HT1080 IDH1KD tx – qHTS for induction of synthetic lethality in tumor cells producing 2HG: qHTS for the HT-1080-IDH1KD cell line; HT-1080 IDH1 knockdown viability, ATP luminescence, 48 h; 2% of 360,000 active; Potency, µM (titrated, usually from 46.1 µM), for the others: at the top dose activity, negative = toxicity, hits mostly cytotoxic;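 further: potency means the concentration at half of the fitted maximal effect; 0% = DMSO wells and -100% = cell-free medium wells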
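Luminescent ATP read-out (CellTiter-Glo, 10 min at room temperature) after 48 h compound exposure at 37 °C gave viability of IDH1-knockdown HT-1080 cells. Activity was normalised to DMSO and cell-free wells, then fitted as concentration-response curves.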
HT1080-NT tox – qHTS for induction of synthetic lethality in tumor cells producing 2HG: qHTS for the HT-1080-NT fibrosarcoma cell line; HT-1080-NT fibrosarcoma viability, CellTiter-Glo ATP luminescence, 48 h; Potency, µM (doses to about 46.1 µM), for inactives: at the highest dose activity, negative = less viability, actives largely listed as cytotoxic; 1.6% of 360,000 active; AID 686970, 2013;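 further: NT is the 2HG producing partner of a matched IDH1 knockdown line; potency means the concentration at half of the fitted maximal effect; 0% = DMSO-treated cells and -100% = media-only wells without cells; nearly all actives have a fitted effect of over 55% in size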
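Viability by CellTiter-Glo luminescence after 48 h compound exposure at 37C of HT-1080-NT cells (750/well, RPMI, 5% FBS). % activity scaled between DMSO wells and medium-only wells, then curve-fitted and categorized by curve class.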
IL-1B inflam inh – qHTS for Inhibitors of Inflammasome Signaling: IL-1-beta AlphaLISA Primary Screen. THP-1 LPS/ATP IL-1B secretion, AlphaLISA, 16 h; stronger effect = lower value. activity change, % at 57.5 µM. 4.7% of 360,000 active; in the data active means activity change below about -50%; inconclusive means mostly about -30% to -49%
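THP-1 cells pretreated 1 hr with compounds (up to 57.5 uM final), then stimulated with LPS (250 ng/mL final) plus ATP (1.25 mM final); secreted IL-1B measured by AlphaLISA after 16 hr, decreased signal indicating inhibition.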
12-LOX inh – Primary qHTS assay for inhibitors of human arachidonate 12S-lipoxygenase (ALOX12): Round 2; purified 12hLO, xylenol orange hydroperoxide absorbance; 1.1% of 580,000 active; AID 1671190, 2021; Potency, µM (top dose mostly 108 µM), without a hit: at the highest dose activity change, negative = inhibition, hits mostly inhibitors; further: potency means the concentration at half of the fitted maximal effect
Target sequence (P18054 whole entry, looked up): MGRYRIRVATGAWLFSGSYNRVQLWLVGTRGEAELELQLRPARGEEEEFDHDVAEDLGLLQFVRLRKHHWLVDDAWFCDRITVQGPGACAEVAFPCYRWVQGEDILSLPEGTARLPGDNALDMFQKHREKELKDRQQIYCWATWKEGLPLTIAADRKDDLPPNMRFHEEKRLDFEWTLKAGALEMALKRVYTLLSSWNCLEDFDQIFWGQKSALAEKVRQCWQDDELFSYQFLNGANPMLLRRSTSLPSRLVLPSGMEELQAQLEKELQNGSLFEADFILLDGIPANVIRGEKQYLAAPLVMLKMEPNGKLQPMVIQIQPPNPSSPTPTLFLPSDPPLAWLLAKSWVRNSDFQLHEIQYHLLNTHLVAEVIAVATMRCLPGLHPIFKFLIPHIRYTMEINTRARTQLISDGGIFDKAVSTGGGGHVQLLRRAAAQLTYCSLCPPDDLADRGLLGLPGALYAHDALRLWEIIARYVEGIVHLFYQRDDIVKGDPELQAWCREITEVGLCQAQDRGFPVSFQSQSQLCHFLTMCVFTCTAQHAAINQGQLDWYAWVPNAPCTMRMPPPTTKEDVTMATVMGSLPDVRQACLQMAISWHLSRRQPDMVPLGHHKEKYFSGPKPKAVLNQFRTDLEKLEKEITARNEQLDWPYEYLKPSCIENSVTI
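Purified human 12hLO at 150 nM in 25 mM Hepes, 0.01% Triton X-100, pH 7.0, preincubated 15 min at room temperature with compound. Reaction started with 40 uM arachidonic acid, 30 min at room temperature. Hydroperoxide measured by Fe-xylenol orange, 573/405 nm absorbance ratio.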
DT40 TDP1 CPT – qHTS for Inhibitors of human tyrosyl-DNA phosphodiesterase 1 (TDP1): qHTS in cells in presence of CPT. chicken DT40 Tdp1-/-;hTDP1 cells + 20 nM CPT, ATP luminescence, 48 h. Potency, µM (titrated, usually from 46.2 µM), for the others: at the highest dose activity change, negative = growth inhibition, most hits filed as inhibitors. 12% of 420,000 active; further: potency means the concentration at half of the fitted maximal effect; nearly all actives have a fitted effect of over 55% in size
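Chicken DT40 Tdp1-/- cells complemented with human TDP1, 400 cells/well, exposed to compounds plus 20 nM camptothecin for at least 48 h at 37 C; viability read as ATP content by CellTiter-Glo luminescence.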
TDP1 cell noCPT – qHTS for Inhibitors of human tyrosyl-DNA phosphodiesterase 1 (TDP1): qHTS in cells in absence of CPT. DT40 Tdp1-/- hTDP1 cells, no CPT, ATP luminescence, 48 h. Potency, µM (top dose mostly 46.2 µM), for inactives: top-dose activity change, negative = growth inhibition, actives largely listed as inhibitors. 15% of 420,000 active; further: potency means the concentration at half of the fitted maximal effect; nearly all actives have a fitted effect of over 55% in size
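Luminescent ATP content (CellTiter-Glo) served as the growth readout. Knockout chicken DT40 cells expressing human TDP1 were exposed to compounds without camptothecin for a minimum 48 hr at 37 °C.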
* = called active by the depositor; u = inconclusive; x = no result shown; [ ] = dose if it differs, or a comment. The full list was thinned out, with hits kept by preference. Unless noted, the call rests on the fitted dose curve; in most records, active means well fitted curve in the direction sought with a large enough effect; inconclusive means small, poorly fitted or top-dose-only effect, or another doubt; inactive means no such curve, though single readings can be large; an effect the other way counts as inactive or inconclusive. Unless noted, on the % scale 0 is the no-effect control and ±100 the full control effect.

SMILES	HT1080 IDH1KD tx	HT1080-NT tox	IL-1B inflam inh	12-LOX inh	DT40 TDP1 CPT	TDP1 cell noCPT
Cc1ccc(C)c(N2CCN(C(=O)c3c4c(nc5ccccc35)C(=O)N(C3CCCCC3)C4)CC2)c1	x	x	x	u	16µM*	18µM*
Cc1cc(C)c(C#N)c(SCC(=O)Nc2ccccc2C#N)n1	x	x	x	0%	x	x
CCN(Cc1ccccc1)S(=O)(=O)c1ccc(F)c(C(=O)Nc2cc(C)ccc2OC)c1	x	x	x	-17%	26µM*	u
COc1cc(OC)cc(-c2cc(N)n(S(=O)(=O)Cc3ccccc3)n2)c1	-6%	4%	-15	13%	u	18µM*
CC(=O)Nc1cccc(C(=O)OC(C)C(=O)N2CCc3ccccc32)c1 (configuration not stated)	-3%	-20%	-2	-16%	29µM*	4.1µM*
Cc1cc(C)n(CC(C)NCc2cn[nH]c2-c2cccc3ccccc23)n1 (configuration not stated)	-9%	1%	-10	8%	u	18µM*
CN(C)c1ncc2c(n1)C(C)(C(=O)Nc1ccc(Cl)cc1)CCC2 (configuration not stated)	x	x	x	-18%[176 µM]	x	x
CCCCNCc1ccc(OCc2ccc(Cl)nc2)c(OC)c1	3%	-16%	-12	72%	11%	-2%
CCOC(=O)N1CCN(C(=O)CSc2nc3c(cnn3-c3ccc(Cl)cc3)c(=O)[nH]2)CC1	6%	3%	17	20%	21µM*	26µM*
Cc1nc2cc(-c3cccc(F)c3)nn2c(C)c1CCC(=O)NC1CCCCC1	x	x	x	-16%	7%	5%
Fc1ccccc1/C=C1\CCCC2=C1NC(=S)NC2c1ccccc1F (configuration not stated)	u	-19%	-5	32µM*	u	u
O=C(Nc1ccc(F)cc1)[C@@H]1C[C@@H](c2cccc(C(F)(F)F)c2)N(CC2CCOCC2)C1	x	x	x	-6%	x	x
O=C(CCNC(=O)c1ccco1)NCc1ccc(C(=O)O)cc1	11%	-1%	1	-15%	-12%	-9%
O=C(CSc1ccccc1)Nc1nccs1	18%	25%	11	7%	26%	-15%
O=C(NCCc1ccccn1)c1cc(-c2ccc(Cl)c(Cl)c2Cl)nc2ccccc12	u	-3%	0	-18%	u	18µM*
COc1ccccc1N1CCN(C(=O)c2ccc3ncsc3c2)CC1	8.2µM*	12µM*	17	-3%	6.5µM*	2.3µM*
O=C1CCc2cc(S(=O)(=O)NCc3ccccc3Cl)cc3c2N1CC3	7%	5%	-8	u	u	-1%
Cc1ccc(S(=O)(=O)ON2C(=O)c3ccccc3C2=O)c(C)c1	u	u	-78*	u	0.82µM*	1µM*
O=C(/C=C/c1ccccc1)Nc1cccc(S(=O)(=O)Nc2ccccc2F)c1	-13%	2%	-54*	22µM*	15µM*	15µM*
COCCc1noc(-c2nc(-c3ccc(C)cc3)no2)n1	x	x	x	-7%	x	x
CSc1ccc(/C=C2/SC(=Nc3ccccc3)N(c3ccccc3)C2=O)cc1	x	x	x	-2%	x	x
COc1cc2nc(/C=C/c3cc(OC)c(OC)c(OC)c3)sc2cc1SC	u	u	-26	-30%	5.8µM*	5.8µM*
CCOC(=O)c1oc2ccc(S(=O)(=O)n3nc(-c4cc(OC)c(OC)c(OC)c4)cc3N)cc2c1C	-19%	6%	0	-19%	-6%	u
O=C(c1nn(Cc2ccccc2)c(=O)c2ccccc12)N(Cc1ccccc1)C1CC1	x	x	x	8%	x	x
COc1ccccc1C(=O)Nc1ccc(N2CCN(C(C)=O)CC2)cc1	-1%	-1%	-56*	-10%	3%	-7%
SMILES	HT1080 IDH1KD tx	HT1080-NT tox	IL-1B inflam inh	12-LOX inh	DT40 TDP1 CPT	TDP1 cell noCPT
C=CC[C@@H](CC(=O)NCCO)C(=O)N[C@@H](C)COC(=O)[C@@H](CC=C)Cc1ccc(F)cc1	5%	0%	42	20%	3%	-2%
CCOc1ccc(NC(=O)CN(c2ccc(CC)cc2)S(=O)(=O)c2c(C)noc2C)cc1	x	x	x	9%	12µM*	13µM*
COCCNc1ncnc2ccc(-c3c(C)noc3C)cc12	x	x	x	u	12µM*	u
CC(=O)c1c(N2CCCCC2)nc(=S)n(-c2ccccc2)c1C	-1%	0%	-9	-66%	12µM*	5.8µM*
O=C(NCC1CCCO1)c1nn2c(C(F)(F)F)cc(-c3ccc(Br)o3)nc2c1Br (configuration not stated)	-6%	-9%	20	-11%	u	u
Cc1c(Cl)c(CSc2nnc3ccc(C(F)(F)F)cn23)nc2ccccc12	x	x	x	-1%	x	x
O=C1CCC[C@@H]2CC(N(Cc3cc4ccccc4s3)c3ccccc3)C[C@@H]3CCN1[C@H]23 (some centres not stated)	x	x	x	x	15%	-2%
Oc1ccc(-c2ccccc2)cc1CN1CCCCCC1	-15%	u	-26	46%	u	18µM*
CCOC(=O)c1cnc2ccc(OC)cc2c1Nc1cccc(C(C)=O)c1	x	x	x	-3%	16µM*	21µM*
C[C@H](CO)N1C[C@H](C)[C@@H](CN(C)S(C)(=O)=O)OCc2cn(nn2)CCCC1=O	x	x	x	-2%	x	x
